The record followed here is paper PMC5700166.

The target in the experiment is T1, GST-Dm-Relish (Drosophila melanogaster, UniProt Q94527 99-473).
T1 sequence: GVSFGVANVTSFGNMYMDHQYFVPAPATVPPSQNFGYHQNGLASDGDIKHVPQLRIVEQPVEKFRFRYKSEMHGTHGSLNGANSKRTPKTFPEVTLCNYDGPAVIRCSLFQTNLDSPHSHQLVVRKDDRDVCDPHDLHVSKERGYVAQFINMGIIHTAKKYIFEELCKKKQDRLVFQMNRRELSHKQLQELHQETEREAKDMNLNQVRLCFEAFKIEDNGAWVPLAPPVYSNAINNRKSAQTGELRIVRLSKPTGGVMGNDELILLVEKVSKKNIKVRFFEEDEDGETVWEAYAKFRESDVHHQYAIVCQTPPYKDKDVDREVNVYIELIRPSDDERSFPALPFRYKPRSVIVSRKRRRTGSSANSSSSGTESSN
The experiment can be described thus: protein-binding microarray (PBM); PBM: ~300 nM protein, 6 mM HEPES pH 7.8, 80 mM KCl, 0.5 mM EDTA, 0.5 mM EGTA, 6% glycerol, 35 ng/ul poly-dIdC, 1% milk, 1 h, room temperature; Ap Aiptasia and Nv Nematostella (sea anemones) / Co Capsaspora / Aq Amphimedon (sponge) / Dm Drosophila / Hu human; RHD is the Rel homology domain; high values mean tight binding. Particulars: dsDNA, one strand shown.
For “CCGATTAACATCAGACAATCCCCTGATGTTAATCGGGTCTTGATTCGCTTGACGCTGCTG”, the binding signal was 4.95 z-score.
In turn, “CCGATTAACATCAGGAAAACCCCTGATGTTAATCGGGTCTTGATTCGCTTGACGCTGCTG” yielded a binding signal of 8.77 z-score.
For the sequence “CCGATTAACATCAGGGAAATCACTGATGTTAATCGGGTCTTGATTCGCTTGACGCTGCTG”, the binding signal is 8.27 z-score.
The figure for “CCGATTAACATCAGGAAAATCCCTGATGTTAATCGGGTCTTGATTCGCTTGACGCTGCTG” is 7.08 z-score.
As for “CCGATTAACATCAAAAAGCCCCCTGATGTTAATCGGGTCTTGATTCGCTTGACGCTGCTG”, the binding signal stood at 9.41 z-score.
As to “CCGATTAACATCAAATCTCCCCCTGATGTTAATCGGGTCTTGATTCGCTTGACGCTGCTG”, the binding signal is 4.14 z-score.
The value for “CCGATTAACATCACACTACCCCCTGATGTTAATCGGGTCTTGATTCGCTTGACGCTGCTG” was 1.77 z-score.
The value for “CCGATTAACATCAGGGGGAAACATGATGTTAATCGGGTCTTGATTCGCTTGACGCTGCTG” was 3.99 z-score; that for “CCGATTAACATCAGGGGGAACGATGATGTTAATCGGGTCTTGATTCGCTTGACGCTGCTG” was 2.42 z-score.
The sequence “CCGATTAACATCAAGTATCCCCCTGATGTTAATCGGGTCTTGATTCGCTTGACGCTGCTG” gave a binding signal of 4.38 z-score.
The value for “CCGATTAACATCAATCTTTCCCCTGATGTTAATCGGGTCTTGATTCGCTTGACGCTGCTG” was 3.33 z-score; that for “CCGATTAACATCAAAATTACCCATGATGTTAATCGGGTCTTGATTCGCTTGACGCTGCTG” was 4.11 z-score; that for “CCGATTAACATCACAAAAGTCCCTGATGTTAATCGGGTCTTGATTCGCTTGACGCTGCTG” was 7.55 z-score.
The figure for “CCGATTAACATCAGGGGGCAATATGATGTTAATCGGGTCTTGATTCGCTTGACGCTGCTG” is 2.2 z-score.
In turn, “CCGATTAACATCAGGGGACTACCTGATGTTAATCGGGTCTTGATTCGCTTGACGCTGCTG” gave a binding signal of 7.3 z-score.
The value for “CCGATTAACATCACGGGATTTGGTGATGTTAATCGGGTCTTGATTCGCTTGACGCTGCTG” was 1.79 z-score; that for “CCGATTAACATCACAAAGTCCCCTGATGTTAATCGGGTCTTGATTCGCTTGACGCTGCTG” was 7.95 z-score; that for “CCGATTAACATCAGAAATATCCCTGATGTTAATCGGGTCTTGATTCGCTTGACGCTGCTG” was 3.52 z-score.
The value for “CCGATTAACATCAGGGGGTTGGATGATGTTAATCGGGTCTTGATTCGCTTGACGCTGCTG” was 4.45 z-score; that for “CCGATTAACATCACTACCCCCCCTGATGTTAATCGGGTCTTGATTCGCTTGACGCTGCTG” was 3.94 z-score.
The value for “CCGATTAACATCAAATTCCCGGGTGATGTTAATCGGGTCTTGATTCGCTTGACGCTGCTG” was 3.94 z-score.
Sequence “CCGATTAACATCAAATTACCCCCTGATGTTAATCGGGTCTTGATTCGCTTGACGCTGCTG” showed a binding signal of 4.33 z-score.
The figure for “CCGATTAACATCAAAAAAACCCCTGATGTTAATCGGGTCTTGATTCGCTTGACGCTGCTG” is 9.78 z-score; for “CCGATTAACATCAGGGGATACACTGATGTTAATCGGGTCTTGATTCGCTTGACGCTGCTG” it is 5.84 z-score; for “CCGATTAACATCAATTTTCCCCATGATGTTAATCGGGTCTTGATTCGCTTGACGCTGCTG” it is 2.3 z-score.
The figure for “CCGATTAACATCAAAAATCCCACTGATGTTAATCGGGTCTTGATTCGCTTGACGCTGCTG” is 7.7 z-score.
The figure for “CCGATTAACATCAGCAATTCCCCTGATGTTAATCGGGTCTTGATTCGCTTGACGCTGCTG” is 3.8 z-score; for “CCGATTAACATCAGGGAAAAGTATGATGTTAATCGGGTCTTGATTCGCTTGACGCTGCTG” it is 1.56 z-score; for “CCGATTAACATCAATAACCCCCCTGATGTTAATCGGGTCTTGATTCGCTTGACGCTGCTG” it is 8.07 z-score.
“CCGATTAACATCAGGGCATCCCCTGATGTTAATCGGGTCTTGATTCGCTTGACGCTGCTG” returned a binding signal of 9.13 z-score.
The value for “CCGATTAACATCAGGGGGAGATATGATGTTAATCGGGTCTTGATTCGCTTGACGCTGCTG” was 2.53 z-score; that for “CCGATTAACATCAGGGGATCCCCTGATGTTAATCGGGTCTTGATTCGCTTGACGCTGCTG” was 10.8 z-score; that for “CCGATTAACATCACCCAATTCCCTGATGTTAATCGGGTCTTGATTCGCTTGACGCTGCTG” was 1.62 z-score.
Consider “CCGATTAACATCAAGGGGAAAACTGATGTTAATCGGGTCTTGATTCGCTTGACGCTGCTG”, for which the binding signal came out at 5.32 z-score.
The value for “CCGATTAACATCAGGAAATCCCCTGATGTTAATCGGGTCTTGATTCGCTTGACGCTGCTG” was 10.3 z-score; that for “CCGATTAACATCATTTGGGAAAATGATGTTAATCGGGTCTTGATTCGCTTGACGCTGCTG” was 1.08 z-score; that for “CCGATTAACATCAATATTCCCCATGATGTTAATCGGGTCTTGATTCGCTTGACGCTGCTG” was 3.77 z-score.
The value for “CCGATTAACATCAGATTTCCCCCTGATGTTAATCGGGTCTTGATTCGCTTGACGCTGCTG” was 6.42 z-score.
The figure for “CCGATTAACATCAGGGCTGCCCCTGATGTTAATCGGGTCTTGATTCGCTTGACGCTGCTG” is 4.09 z-score.
